Assays:
Experiment in all cases: log2 ratio of Biotin-Ahx-Ub-VS probe labelling (fragment/DMSO); higher = less target engagement (more negative = stronger competition), active = hit call of the paper (q ≤ 0.05, log2 ratio ≤ -1)
Conditions in all cases: compound concentration: 200 uM; treatment time: 3 h
OTUD6B = molecular target: T1, OTUD6B (UniProt Q8N6M0)
T1 sequence (whole entry): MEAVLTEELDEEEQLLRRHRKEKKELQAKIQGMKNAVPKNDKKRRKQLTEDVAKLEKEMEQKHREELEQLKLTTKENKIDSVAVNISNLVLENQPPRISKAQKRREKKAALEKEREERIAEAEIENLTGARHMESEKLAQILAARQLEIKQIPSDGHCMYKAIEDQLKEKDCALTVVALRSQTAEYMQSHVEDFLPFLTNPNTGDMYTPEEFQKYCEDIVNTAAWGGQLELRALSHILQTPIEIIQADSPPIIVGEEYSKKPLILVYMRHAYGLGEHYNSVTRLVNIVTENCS
Outline: (§1)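 HEK293T lysate, 495 µg per sample in Tris/CHAPS/IGEPAL buffer with protease inhibitors, was treated in triplicate with fragment at 200 µM or vehicle for 3 h and then with Biotin-Ahx-Ub-VS at 0.5 µM final for 1 h. Labelled DUBs were NeutrAvidin-enriched, digested with LysC and trypsin, and run by diaPASEF LC-MS/MS. Spectronaut label-free quantities were global-median-normalised, and values are average log2 fragment/vehicle ratios by unpaired t-test on proteins with ≥2 unique peptides.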

OTUD7B = molecular target: T2, OTUD7B (UniProt Q6GQQ9)
T2 sequence (whole entry): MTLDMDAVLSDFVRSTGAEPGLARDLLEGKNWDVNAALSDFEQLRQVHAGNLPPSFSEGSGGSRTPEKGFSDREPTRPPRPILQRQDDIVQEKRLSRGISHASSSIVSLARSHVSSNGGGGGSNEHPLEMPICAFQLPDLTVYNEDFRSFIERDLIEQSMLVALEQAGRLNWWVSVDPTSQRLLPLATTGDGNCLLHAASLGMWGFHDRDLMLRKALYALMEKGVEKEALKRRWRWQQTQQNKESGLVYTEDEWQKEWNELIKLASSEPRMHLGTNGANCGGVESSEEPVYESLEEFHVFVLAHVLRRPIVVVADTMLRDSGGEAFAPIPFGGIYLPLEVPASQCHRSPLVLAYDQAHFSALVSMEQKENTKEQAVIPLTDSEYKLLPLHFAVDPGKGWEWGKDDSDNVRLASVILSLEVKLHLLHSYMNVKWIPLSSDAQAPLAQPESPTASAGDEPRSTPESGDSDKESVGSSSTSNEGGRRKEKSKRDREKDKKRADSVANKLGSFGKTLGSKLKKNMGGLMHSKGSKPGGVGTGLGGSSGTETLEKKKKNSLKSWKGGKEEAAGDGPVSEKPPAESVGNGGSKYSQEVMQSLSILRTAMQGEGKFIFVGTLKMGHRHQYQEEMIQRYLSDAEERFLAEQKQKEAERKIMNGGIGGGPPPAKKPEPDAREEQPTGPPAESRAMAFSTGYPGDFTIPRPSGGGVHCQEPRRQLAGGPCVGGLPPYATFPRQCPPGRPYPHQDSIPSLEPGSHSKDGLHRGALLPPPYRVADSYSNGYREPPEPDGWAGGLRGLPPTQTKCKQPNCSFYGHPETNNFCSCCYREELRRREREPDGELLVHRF
Outline: as §1

PRPF8 = PRPF8 (UniProt Q6P2Q9)
Outline: as §1

PSMD7 = molecular target: T3, PSMD7 (UniProt P51665)
T3 sequence (whole entry): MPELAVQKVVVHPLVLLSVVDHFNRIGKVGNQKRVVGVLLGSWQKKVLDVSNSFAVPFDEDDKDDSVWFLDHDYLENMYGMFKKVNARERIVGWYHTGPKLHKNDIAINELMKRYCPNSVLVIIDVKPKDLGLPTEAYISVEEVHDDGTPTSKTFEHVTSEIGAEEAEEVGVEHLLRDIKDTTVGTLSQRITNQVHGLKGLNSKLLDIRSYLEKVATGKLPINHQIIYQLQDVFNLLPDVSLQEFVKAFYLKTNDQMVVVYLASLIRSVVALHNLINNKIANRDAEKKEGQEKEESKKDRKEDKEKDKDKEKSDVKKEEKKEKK
Outline: as §1

UCHL1 = UCHL1 (UniProt P09936)
Outline: as §1

UCHL3 = molecular target: T4, UCHL3 (UniProt P15374)
T4 sequence (whole entry): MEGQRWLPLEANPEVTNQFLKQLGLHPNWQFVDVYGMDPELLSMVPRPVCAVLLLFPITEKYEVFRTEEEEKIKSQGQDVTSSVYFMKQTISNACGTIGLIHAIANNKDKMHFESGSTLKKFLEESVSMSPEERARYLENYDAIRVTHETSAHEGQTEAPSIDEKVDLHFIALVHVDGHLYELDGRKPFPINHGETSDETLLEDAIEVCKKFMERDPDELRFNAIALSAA
Outline: as §1

UCHL5 = molecular target: T5, UCHL5 (UniProt Q9Y5K5)
T5 sequence (whole entry): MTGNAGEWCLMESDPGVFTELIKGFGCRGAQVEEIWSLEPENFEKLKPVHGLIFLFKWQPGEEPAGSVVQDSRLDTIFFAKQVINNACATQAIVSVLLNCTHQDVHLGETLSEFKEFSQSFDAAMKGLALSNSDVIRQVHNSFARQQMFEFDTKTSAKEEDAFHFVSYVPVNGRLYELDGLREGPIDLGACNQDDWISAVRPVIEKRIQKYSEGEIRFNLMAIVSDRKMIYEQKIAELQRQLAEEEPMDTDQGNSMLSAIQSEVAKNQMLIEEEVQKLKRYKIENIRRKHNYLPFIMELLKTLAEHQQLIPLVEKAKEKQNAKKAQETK
Outline: as §1

USP10 = USP10 (UniProt Q14694)
Outline: as §1

USP15 = molecular target: T6, USP15 (UniProt Q9Y4E8)
T6 sequence (whole entry): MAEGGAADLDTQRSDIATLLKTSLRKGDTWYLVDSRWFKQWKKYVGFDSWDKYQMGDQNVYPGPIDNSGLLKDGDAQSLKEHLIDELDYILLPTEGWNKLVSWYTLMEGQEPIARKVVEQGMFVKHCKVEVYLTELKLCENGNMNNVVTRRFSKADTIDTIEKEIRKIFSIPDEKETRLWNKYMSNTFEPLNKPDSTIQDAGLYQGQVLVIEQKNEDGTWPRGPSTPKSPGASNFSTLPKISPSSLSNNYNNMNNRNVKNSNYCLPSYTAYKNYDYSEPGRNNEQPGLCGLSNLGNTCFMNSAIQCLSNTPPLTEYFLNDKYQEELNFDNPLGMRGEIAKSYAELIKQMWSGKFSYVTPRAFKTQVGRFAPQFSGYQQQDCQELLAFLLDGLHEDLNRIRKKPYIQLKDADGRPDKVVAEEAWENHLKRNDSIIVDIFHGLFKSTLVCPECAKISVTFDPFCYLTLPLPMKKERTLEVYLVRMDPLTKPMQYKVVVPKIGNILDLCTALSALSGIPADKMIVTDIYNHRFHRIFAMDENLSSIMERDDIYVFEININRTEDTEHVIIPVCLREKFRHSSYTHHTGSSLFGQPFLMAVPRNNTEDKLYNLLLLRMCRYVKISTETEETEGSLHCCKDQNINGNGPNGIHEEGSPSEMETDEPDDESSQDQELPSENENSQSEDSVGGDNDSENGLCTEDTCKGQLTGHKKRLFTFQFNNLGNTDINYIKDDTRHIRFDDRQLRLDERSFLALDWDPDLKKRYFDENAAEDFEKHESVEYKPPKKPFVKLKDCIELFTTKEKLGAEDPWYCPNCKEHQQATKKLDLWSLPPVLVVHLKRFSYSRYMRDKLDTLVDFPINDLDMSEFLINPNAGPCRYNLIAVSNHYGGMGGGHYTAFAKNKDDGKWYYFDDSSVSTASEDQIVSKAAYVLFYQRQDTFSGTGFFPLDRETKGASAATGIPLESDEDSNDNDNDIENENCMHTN
Outline: as §1

USP16 = USP16 (UniProt Q9Y5T5)
Outline: as §1

Measured: log2 ratio of Biotin-Ahx-Ub-VS probe labelling

Sequence of USP16 (Q9Y5T5 whole entry, looked up): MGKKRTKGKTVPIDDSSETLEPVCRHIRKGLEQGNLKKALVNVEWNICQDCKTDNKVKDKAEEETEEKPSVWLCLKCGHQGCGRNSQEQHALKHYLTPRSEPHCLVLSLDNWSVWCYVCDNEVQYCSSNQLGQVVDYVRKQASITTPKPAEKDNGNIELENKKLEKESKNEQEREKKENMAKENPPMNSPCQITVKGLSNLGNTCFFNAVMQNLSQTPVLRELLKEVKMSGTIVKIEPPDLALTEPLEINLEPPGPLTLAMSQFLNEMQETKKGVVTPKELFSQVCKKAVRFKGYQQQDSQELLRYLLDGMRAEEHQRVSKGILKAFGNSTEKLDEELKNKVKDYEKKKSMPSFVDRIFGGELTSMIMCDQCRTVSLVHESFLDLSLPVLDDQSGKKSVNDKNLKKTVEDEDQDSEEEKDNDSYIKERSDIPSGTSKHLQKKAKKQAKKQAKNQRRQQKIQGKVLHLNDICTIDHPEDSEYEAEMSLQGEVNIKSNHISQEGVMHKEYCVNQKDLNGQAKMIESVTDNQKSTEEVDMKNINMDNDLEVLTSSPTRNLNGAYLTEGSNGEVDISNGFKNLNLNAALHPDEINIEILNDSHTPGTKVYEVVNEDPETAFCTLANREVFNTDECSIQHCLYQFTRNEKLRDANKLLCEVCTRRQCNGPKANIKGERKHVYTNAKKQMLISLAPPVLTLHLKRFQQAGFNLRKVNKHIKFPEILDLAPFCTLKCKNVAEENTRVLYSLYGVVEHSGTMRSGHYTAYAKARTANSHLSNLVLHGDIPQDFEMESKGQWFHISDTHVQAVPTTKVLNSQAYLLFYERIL
Sequence of UCHL1 (P09936 whole entry, looked up): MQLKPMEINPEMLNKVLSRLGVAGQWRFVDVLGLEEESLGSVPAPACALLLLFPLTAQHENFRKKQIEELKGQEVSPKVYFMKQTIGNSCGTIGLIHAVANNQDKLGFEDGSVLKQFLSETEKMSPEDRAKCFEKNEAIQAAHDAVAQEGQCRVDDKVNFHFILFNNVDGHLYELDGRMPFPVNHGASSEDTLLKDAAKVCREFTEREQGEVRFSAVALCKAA
Sequence of USP10 (Q14694 whole entry): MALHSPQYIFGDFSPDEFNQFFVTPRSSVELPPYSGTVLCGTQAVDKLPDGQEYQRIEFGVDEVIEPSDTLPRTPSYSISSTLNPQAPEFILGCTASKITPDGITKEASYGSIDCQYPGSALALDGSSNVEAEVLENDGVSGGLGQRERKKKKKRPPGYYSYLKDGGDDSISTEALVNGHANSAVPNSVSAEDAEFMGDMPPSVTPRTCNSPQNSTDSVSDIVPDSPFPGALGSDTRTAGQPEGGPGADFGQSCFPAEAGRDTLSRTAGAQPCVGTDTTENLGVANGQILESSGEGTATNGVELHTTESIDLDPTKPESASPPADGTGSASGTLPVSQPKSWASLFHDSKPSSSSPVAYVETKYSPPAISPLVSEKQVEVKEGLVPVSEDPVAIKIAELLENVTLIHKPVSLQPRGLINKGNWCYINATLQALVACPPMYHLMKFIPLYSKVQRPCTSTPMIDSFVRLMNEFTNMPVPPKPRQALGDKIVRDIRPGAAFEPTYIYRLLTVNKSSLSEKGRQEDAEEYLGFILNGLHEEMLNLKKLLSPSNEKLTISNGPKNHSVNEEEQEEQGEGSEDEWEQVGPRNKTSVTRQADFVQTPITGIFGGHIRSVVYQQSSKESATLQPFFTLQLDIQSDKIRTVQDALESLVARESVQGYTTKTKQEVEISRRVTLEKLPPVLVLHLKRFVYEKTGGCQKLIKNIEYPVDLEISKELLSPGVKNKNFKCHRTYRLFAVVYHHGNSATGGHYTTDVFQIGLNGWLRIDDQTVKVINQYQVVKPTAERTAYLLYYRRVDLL

COc1ccc(CN(C)C(=O)CCl)cc1
inactive: OTUD6B -0.199 | OTUD7B -0.373 | PRPF8 0.0533 | PSMD7 -0.411 | UCHL3 0.249 | UCHL5 -0.235 | USP10 -0.213 | USP15 -0.112 | USP16 0.163
active: UCHL1 -1.22

Source: the supplement of paper PMC11732987, “Enantioselective OTUD7B fragment discovery through chemoproteomics screening and high-throughput optimisation” (Communications Chemistry, 2025)
